Results filed as inconclusive are left out. Where a call stands in place of a potency, no number is given. Active and inactive are the calls of the source. Calls come from the whole dose curve; as a rule, active = well fitted curve in the direction sought with a large enough effect; inconclusive = small, poorly fitted or top-dose-only effect, or another doubt; inactive = no such curve, though single readings can be large; an effect the other way counts as inactive or inconclusive.

Test system in one assay: not listed separately
Kind of assay: Primary fluorescence-based thiol-reactive (MSTI) qHTS assay for identification of artifact compounds. (AID 1845221).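 For activity change, negative = thiol reactive: thiol-reactive compounds lower the probe fluorescence signal.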 Note: nearly all actives have a fitted effect of over 65% in size. Note: potency is the fitted concentration of half-maximal effect. Conditions: MSTI thiol-reactivity probe, 1 h; series mostly up to 53.8 µM. Summed up: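 MSTI probe at 4 uM final in 2% DMSO/PBS pH 7.4; compounds, 1 h at room temperature in dark. Fluorescence Ex/Em 525/598 nm, normalised to Acetyl-MSTI and MSTI, fitted to 4-parameter Hill.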
Consider `C[C@]1(CO)CN(c2cc(C(=O)Nc3ccc4c(c3)-c3c(c(C(N)=O)nn3-c3ccc(F)cc3)CC4)c(Cl)cn2)C[C@@]1(C)CO`, for which the Potency result was “inactive”.

In the case of `Cc1cc(C(=O)N2CCN(c3cccc(Cl)c3)CC2)n(-c2ccccc2)n1`, the Potency entry was “inactive”.

On to `CNC(=O)c1ccccc1Nc1nc(Nc2ccc(N3CCOCC3)cc2OC)ncc1Cl`, for which the Potency is 1.89 µM (active).

Take `CC(C)Nc1cc(C(F)(F)F)cc2nc(NC(=O)c3cccnc3)nn12`: the Potency result is “inactive”.

In the case of `CC(C)CC(=O)Nc1n[nH]c2c1CN(C(=O)C1CCN(C)CC1)C2(C)C`, the Potency result is “inactive”.

In the case of `Cn1cc(-c2[nH]c3cc(NC(=O)[C@H](N)C4CCCCC4)cc4c3c2C=NNC4=O)cn1`, the Potency was 21.2 µM (active).

As for `CCCCCCCCCC(=O)N[C@@H](Cc1c[nH]c2ccccc12)C(=O)N[C@H](CC(N)=O)C(=O)N[C@@H](CC(=O)O)C(=O)N[C@@H]1C(=O)NCC(=O)N[C@@H](CCCN)C(=O)N[C@@H](CC(=O)O)C(=O)N[C@H](C)C(=O)N[C@@H](CC(=O)O)C(=O)NCC(=O)N[C@H](CO)C(=O)N[C@@H]([C@@H](C)CC(=O)O)C(=O)N[C@@H](CC(=O)c2ccccc2N)C(=O)O[C@@H]1C`, the Potency result is “inactive”.

Regarding `CC1(C)CCC(c2ccc(Cl)cc2)=C(CN2CCN(c3ccc(C(=O)NS(=O)(=O)c4ccc(N[C@H](CCN5CCOCC5)CSc5ccccc5)c(S(=O)(=O)C(F)(F)F)c4)cc3)CC2)C1`, the Potency entry was “inactive”.

Take `CS(=O)(=O)N1CCN(Cc2cc3nc(-c4cccc5[nH]ncc45)nc(N4CCOCC4)c3s2)CC1`: the Potency entry is “inactive”.

As to `O=C(c1cncc(Br)c1)N1CCC(N2CCCC2)CC1`, the Potency result was “inactive”.

In the case of `COc1c(OCCCN2CCOCC2)ccc2c3n(c(=NC(=O)c4cnc(N)nc4)nc12)CCN3`, the activity change, negative = thiol reactive was 32.5% [at 11.5 µM] (inactive).

For `COC(=O)c1ccc2c(C(=Nc3ccc(N(C)C(=O)CN4CCN(C)CC4)cc3)c3ccccc3)c(O)[nH]c2c1`, the Potency entry was “inactive”.

Consider `COc1cc(C(=O)N2CCC(N3CCN(C)CC3)CC2)ccc1Nc1ncc2c(n1)N(C)c1ccccc1C(=O)N2C`, for which the Potency entry is “inactive”.

Take `CCCNC(=O)Nc1ccc(Oc2ncnc3cc(OC)c(OC)cc23)cc1Cl`: the Potency result was “inactive”.

As to `CCNC(=O)Nc1ccc2ncc(Nc3ccc(C)cc3)nc2n1`, the Potency entry is “inactive”.

For `CNC(=O)c1ccc(-c2cnc3ncc(Cc4ccc5ncccc5c4)n3n2)cc1F`, the Potency result is “inactive”.

Consider `O=C(CCCCCCNC(=O)c1cnc(N(c2ccccc2)c2ccccc2)nc1)NO`, for which the Potency entry was “inactive”.

Take `CCc1cc2c(cc1N1CCC(N3CCOCC3)CC1)C(C)(C)c1[nH]c3cc(C#N)ccc3c1C2=O`: the Potency result was “inactive”.

`O=c1c2ccccc2nc2n1CCc1c-2[nH]c2ccccc12`: the Potency entry was “inactive”.

Turning to `COc1cc2c(cc1-c1c(C)noc1C)ncc1[nH]c(=O)n([C@H](C)c3ccccn3)c12`, the Potency result is “inactive”.

In the next assay the test system is Nanoluciferase (engineered Oplophorus gracilirostris luciferase). Kind of assay: Primary Nanoluciferase (NLuc) qHTS assay for identification of artifact compounds. (AID 1845222). The following applies: NLuc-conditioned medium, Nano-Glo luminescence, 5 min; series mostly up to 54.1 µM. The procedure, abridged: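 Concentration-response data were obtained by luminescence after 5 min with Nano-Glo substrate at 1:100. The enzyme was diluted S16 NLuc-expressing cell medium, preincubated with compound for 15 min at RT. Curves were fitted with a 4-parameter Hill model.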
With `C[C@]1(CO)CN(c2cc(C(=O)Nc3ccc4c(c3)-c3c(c(C(N)=O)nn3-c3ccc(F)cc3)CC4)c(Cl)cn2)C[C@@]1(C)CO`, the Potency entry is “inactive”.

Turning to `Cc1cc(C(=O)N2CCN(c3cccc(Cl)c3)CC2)n(-c2ccccc2)n1`, the Potency result was “inactive”.

`CNC(=O)c1ccccc1Nc1nc(Nc2ccc(N3CCOCC3)cc2OC)ncc1Cl`: the Potency entry is “inactive”.

Consider `CC(C)Nc1cc(C(F)(F)F)cc2nc(NC(=O)c3cccnc3)nn12`, for which the Potency entry is “inactive”.

Regarding `CC(C)CC(=O)Nc1n[nH]c2c1CN(C(=O)C1CCN(C)CC1)C2(C)C`, the Potency result is “inactive”.

With `Cn1cc(-c2[nH]c3cc(NC(=O)[C@H](N)C4CCCCC4)cc4c3c2C=NNC4=O)cn1`, the Potency entry is “inactive”.

In the case of `CCCCCCCCCC(=O)N[C@@H](Cc1c[nH]c2ccccc12)C(=O)N[C@H](CC(N)=O)C(=O)N[C@@H](CC(=O)O)C(=O)N[C@@H]1C(=O)NCC(=O)N[C@@H](CCCN)C(=O)N[C@@H](CC(=O)O)C(=O)N[C@H](C)C(=O)N[C@@H](CC(=O)O)C(=O)NCC(=O)N[C@H](CO)C(=O)N[C@@H]([C@@H](C)CC(=O)O)C(=O)N[C@@H](CC(=O)c2ccccc2N)C(=O)O[C@@H]1C`, the Potency entry is “inactive”.

Consider `CC1(C)CCC(c2ccc(Cl)cc2)=C(CN2CCN(c3ccc(C(=O)NS(=O)(=O)c4ccc(N[C@H](CCN5CCOCC5)CSc5ccccc5)c(S(=O)(=O)C(F)(F)F)c4)cc3)CC2)C1`, for which the Potency entry was “inactive”.

`CS(=O)(=O)N1CCN(Cc2cc3nc(-c4cccc5[nH]ncc45)nc(N4CCOCC4)c3s2)CC1`: the Potency result was “inactive”.

In the case of `O=C(c1cncc(Br)c1)N1CCC(N2CCCC2)CC1`, the Potency result was “inactive”.

With `COc1c(OCCCN2CCOCC2)ccc2c3n(c(=NC(=O)c4cnc(N)nc4)nc12)CCN3`, the activity, negative = inhibition is 0.183% [at 11.6 µM] (inactive).

As for `CN(C)Cc1c(C(=O)NCCOc2ccc(C(=O)NO)cc2)oc2ccccc12`, the Potency result is “inactive”.

For `COC(=O)c1ccc2c(C(=Nc3ccc(N(C)C(=O)CN4CCN(C)CC4)cc3)c3ccccc3)c(O)[nH]c2c1`, the Potency result was “inactive”.

Consider `COc1cc(C(=O)N2CCC(N3CCN(C)CC3)CC2)ccc1Nc1ncc2c(n1)N(C)c1ccccc1C(=O)N2C`, for which the Potency entry is “inactive”.

With `COc1cccc2c(NCc3ccccc3)nc(-n3c(N)nc4ccccc43)nc12`, the Potency result is “inactive”.

In the case of `CCCNC(=O)Nc1ccc(Oc2ncnc3cc(OC)c(OC)cc23)cc1Cl`, the Potency entry was “inactive”.

Turning to `CCNC(=O)Nc1ccc2ncc(Nc3ccc(C)cc3)nc2n1`, the Potency entry was “inactive”.

For the molecule `CNC(=O)c1ccc(-c2cnc3ncc(Cc4ccc5ncccc5c4)n3n2)cc1F`, the Potency entry is “inactive”.

With `O=C(CCCCCCNC(=O)c1cnc(N(c2ccccc2)c2ccccc2)nc1)NO`, the Potency entry is “inactive”.

`CCc1cc2c(cc1N1CCC(N3CCOCC3)CC1)C(C)(C)c1[nH]c3cc(C#N)ccc3c1C2=O`: the Potency entry was “inactive”.

With `O=c1c2ccccc2nc2n1CCc1c-2[nH]c2ccccc12`, the Potency entry is “inactive”.

Consider `COc1cc2c(cc1-c1c(C)noc1C)ncc1[nH]c(=O)n([C@H](C)c3ccccn3)c12`, for which the Potency result was “inactive”.

Source of the values: PubChem BioAssay (NCATS).
